Assay results taken from PubChem BioAssay AID977607 (Broad Institute, 2014).
Among all 1,500 compounds or so, about 460 (31%) were called active. About 1% were inconclusive and are not listed.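 Rule for the calls: active = curve reaches 40% activation over neutral controls at an AC40 no higher than the top valid tested concentration; inconclusive = no clear call, values can overlap the other calls; inactive = signal moving opposite to the expected increase, and the rest.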 These entries were drawn from the full list. Results with a measured potency or affinity are listed apart.

Test: activators of glucose-dependent insulin secretion, dose response, cell-based, INS-1E, Gaussia luciferase, luminescence, cherry-pick, set 2 (AID 977607);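 note: 0% = median of the plate neutral control wells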
Details: INS-1E GLuc insulin secretion reporter, 2-3 h, active compounds read high; at 35 µM, 100% = signal doubled over neutral wells unless noted

Max activation, inactive:
CC(C)NC(=O)OC[C@H]1O[C@H](C#Cc2ccc(C(C)(C)C)cc2)C=C[C@H]1O 54.1%
CC(C)NC(=O)C1(C)CN(S(C)(=O)=O)CC(=O)N1CCCN1CCOCC1 (configuration not stated) -19.6% [at 0.015 µM, 100% = signal doubled over neutral wells]
O=C(O)c1ccc(-n2nnnc2SCc2cccc(Br)c2)cc1 -16.4% [at 0.135 µM, 100% = signal doubled over neutral wells]
O=C(O)c1ccc(-n2nnnc2SCc2ccccc2Br)cc1 24.2%
O=C(Nc1ccc(F)cc1)C1COc2ccccc2O1 (configuration not stated) -26.7%
Cc1ccc(CS(=O)Cc2ccc(C(=O)NCc3ccccc3)o2)cc1 (configuration not stated) 8.81% [at 1.2 µM, 100% = signal doubled over neutral wells]
Clc1ccc(OCCn2ccnc2)c(Cl)c1 53.2%
COc1ccc(/C=C/c2noc(-c3ccccc3OC(C)=O)n2)cc1 -25.1%
O=C(COc1cccc2c1CCNC2=O)NC1CCCCC1 -23.7% [at 1.2 µM, 100% = signal doubled over neutral wells]
CCCCOc1ccc(C2=NNC(=O)CC2)cc1 -15.4% [at 3.8 µM, 100% = signal doubled over neutral wells]
COCCNc1nc(N2CCCCC2)c2cnn(C)c2n1 -16.6% [at 0.42 µM, 100% = signal doubled over neutral wells]
Cc1c(P(=S)(c2ccccc2)c2ccccc2)[n+]2ccccc2n1C/C=C/c1ccccc1 -32.8%
O=C(Nc1ccc(C(=O)N2CCCC2)cc1)c1cccc(C(F)(F)F)c1 -13% [at 0.015 µM, 100% = signal doubled over neutral wells]
O=c1[nH]c2ccccc2nc1-c1nnnn1C1CCCC1 -11.7%
COc1ccc(-c2nc(N)ncc2-c2ccc(OC)c(OC)c2)c(O)c1 -26.8% [at 0.046 µM, 100% = signal doubled over neutral wells]
COc1ccc(CN2CCOC2=O)cc1OC -24.4% [at 0.046 µM, 100% = signal doubled over neutral wells]
COc1ccc(CNC(=O)CCn2c(=O)oc3ccccc32)c(OC)c1 -18.2% [at 3.8 µM, 100% = signal doubled over neutral wells]
O=C([C@H]1O[C@@H](n2ccc(=O)[nH]c2=O)[C@H](O)[C@@H]1O)N1CCN(c2ccc(Cl)cn2)CC1 -17.9% [at 1.2 µM, 100% = signal doubled over neutral wells]
CS(=O)(=O)N1CCCCC1c1cc(C(=O)Nc2cccc(C#N)c2)no1 (configuration not stated) -20.8% [at 0.135 µM, 100% = signal doubled over neutral wells]
COc1ccc(C2=NOC(C(=O)Nc3cccnc3)C2)cc1OC (configuration not stated) 36.7% [at 11 µM, 100% = signal doubled over neutral wells]
COc1ccc(-c2noc(CCC(=O)Nc3cccnc3)n2)cc1OC 10.9%
CCC(CC)NC(=O)c1ccccc1Oc1ccccc1 -14.5% [at 0.046 µM, 100% = signal doubled over neutral wells]
CC(=O)c1ccc2c(c1)N(Cc1ccccc1)C(=O)C(C)S2 (configuration not stated) -15.7% [at 3.8 µM, 100% = signal doubled over neutral wells]
CC(C)(C)c1ccc(C#C[C@@H]2C=C[C@H]3OC(=O)CC/C=C/CCC(=O)OC[C@H]3O2)cc1 -35.6% [at 3.8 µM, 100% = signal doubled over neutral wells]
CCOC(=O)C1=C(COC(=O)c2cccs2)NC(=O)NC1C (configuration not stated) 39.2% [at 11 µM, 100% = signal doubled over neutral wells]
CCOc1cc(NC(=O)c2ccco2)c(OCC)cc1NC(=O)c1cc(OC)c(OC)c(OC)c1 33.6%
Cc1ccc2sc(-c3ccc(NC(=O)c4cc(-n5cnnc5)ccc4Cl)cc3)nc2c1 38.9%
Cc1c(Cc2ccccc2)sc(NC(=O)c2ccco2)c1C(N)=O -16.3% [at 0.015 µM, 100% = signal doubled over neutral wells]
Cc1ccc(C2(C)NC(=O)N(CC(=O)Nc3ccc(-c4nc5ccc(C)cc5s4)cc3)C2=O)cc1 (configuration not stated) -34.8%
COc1ccc(-c2c(NC(=O)c3ccco3)oc3ccc(Cl)cc3c2=O)cc1 -15.5% [at 0.42 µM, 100% = signal doubled over neutral wells]
Cc1ccnc(NC(=O)CNC(=O)c2ccco2)c1 -26.8% [at 3.8 µM, 100% = signal doubled over neutral wells]
CN(C)CCNc1ncnc2oc(-c3ccccc3)c(-c3ccccc3)c12 -17.7% [at 0.0016 µM, 100% = signal doubled over neutral wells]
CCOC(=O)C1CCCN(C(=O)c2ccccc2OC(F)(F)F)CC1 (configuration not stated) -23.6% [at 0.0016 µM, 100% = signal doubled over neutral wells]
CCOc1cc(/C=N/NC(=O)CCn2nnc3ccccc32)ccc1O 23.5%
CCOc1ccccc1OCCC(=O)NNC(=O)Cn1nc(C)cc1C -16% [at 0.005 µM, 100% = signal doubled over neutral wells]
CCn1nnc(NC(=O)c2sc3ccccc3c2Cl)n1 -17.8% [at 3.8 µM, 100% = signal doubled over neutral wells]
Cc1c(NC(=S)NC(=O)c2sc3ccccc3c2Cl)cccc1C(=O)O -23.7% [at 0.0016 µM, 100% = signal doubled over neutral wells]
